Experiment [1] in a line: Nuclear factor erythroid 2-related factor 2/antioxidant responsive element (Nrf2/ARE) small molecule agonists: qHTS cell viability counter screen in human keratinocytes (AID 1919968; active = well fitted curve in the direction sought with a large enough effect in the repeat runs; an effect the other way counts as inactive or inconclusive; note: nearly all actives have a fitted effect of over 55% in size; note: potency is the fitted concentration of half-maximal effect). The method, boiled down: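 Cells of the KeratinoSens line were plated at 1,500 per well and left for 5 h before compound transfer from DMSO stocks. After a 23 h incubation (37 C, 5% CO2), CellTiter-Fluor was added. Signal was taken as fluorescence intensity 1 h later.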
For orientation: qHTS replaces the single test concentration by a dilution series.

In experiment [2] the target is Gonadotropin-releasing hormone receptor (Homo sapiens) (UniProt P30968). In words: Human gonadotropin-releasing hormone receptor (GnRHR) small molecule agonists, calcium flux assay in GnRHR-HEK293 cells (AID 1920063). Note: nearly all actives have a fitted effect of over 35% in size. The essentials:
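Compounds dissolved in DMSO are pin-transferred onto dye-loaded GnRHR-HEK293 cells, which were seeded 18 h before at 37 C/5% CO2. Calcium signal is read as fluorescence intensity at 1 s intervals for 3 min.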

The target of experiment [3] is KiSS-1 receptor (Homo sapiens) (UniProt Q969F8). In words: Human kisspeptin (KISS1R) small molecule agonists, calcium flux assay in KISS1R-HEK293 cells (AID 1920064; active = well fitted curve in the direction sought with a large enough effect in the repeat runs; an effect the other way counts as inactive or inconclusive). The essentials: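 Cell line: HEK293, stable human KISS1R. Dye loading 1 h at 37 C after 18 h culture. Read: kinetic fluorescence, 480/540 nm, 3 min at 1 s intervals.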
Sequence of KiSS-1 receptor (Homo sapiens) (Q969F8 whole entry, looked up): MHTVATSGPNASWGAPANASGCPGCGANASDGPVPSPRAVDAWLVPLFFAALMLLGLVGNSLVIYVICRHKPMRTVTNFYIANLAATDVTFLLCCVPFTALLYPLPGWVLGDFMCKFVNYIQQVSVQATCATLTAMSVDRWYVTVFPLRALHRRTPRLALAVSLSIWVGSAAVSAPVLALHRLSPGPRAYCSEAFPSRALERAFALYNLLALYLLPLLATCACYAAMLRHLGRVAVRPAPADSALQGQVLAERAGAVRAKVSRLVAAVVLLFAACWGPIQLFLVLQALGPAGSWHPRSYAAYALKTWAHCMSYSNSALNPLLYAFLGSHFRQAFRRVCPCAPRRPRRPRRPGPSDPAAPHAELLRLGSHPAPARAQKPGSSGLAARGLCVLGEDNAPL
On the technique in general: Calcium flux is commonly read through the fluorescence of an indicator in the cells.

Experiment [4] is described as follows: G protein-coupled receptor (GPCR) small molecule agonists, calcium flux assay: HEK293 wild type cell line counter screen (AID 1920065). The essentials: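 Tox21 10K compounds, 15 concentrations each in triplicate, pin-transferred in DMSO onto dye-loaded cells; kinetic read at 480/540 nm for 3 min, 1 s intervals.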
Experiment [5] can be described thus: p53 small molecule agonists, cell-based qHTS assay with human liver microsomes (AID 1963577).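 For activation: p53 response element beta-lactamase reporter cells with liver microsomes plus NADPH.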 Note: potency is the fitted concentration of half-maximal effect. The method, boiled down:
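Steps: plate p53RE-bla cells, incubate 5 h at 37 C; add compound in DMSO; add microsomes (0.5 mg/mL final) and NADPH (0.5 mg/mL final); incubate 16 h at 37 C; add LiveBLAzer, 2 h RT; read fluorescence.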

Experiment [6] is described as follows: p53 small molecule agonists, cell-based qHTS assay with rat liver microsomes (AID 1963578). Note: potency is the fitted concentration of half-maximal effect. The method, boiled down:
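Metabolic activation is supplied by rat liver microsomes with NADPH (each 0.5 mg/mL final). p53RE-bla cells incubate with compound 16 h at 37 C; reporter activity is measured by LiveBLAzer fluorescence.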

Experiment [7] is described as follows: p53 small molecule agonists, cell-based qHTS assay with human liver microsomes: qHTS cell viability counter screen (AID 1963579). Note: nearly all actives have a fitted effect of over 45% in size. Note: potency is the fitted concentration of half-maximal effect. The method, boiled down: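 After the 460/530 nm beta-lactamase read, CellTiter-Glo was added to the same wells and luminescence measured after 30 min at room temperature, giving viability of p53RE-bla cells treated 16 h with compounds plus microsomes and NADPH.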

Experiment [8] is described as follows: p53 small molecule agonists, cell-based qHTS assay with rat liver microsomes: qHTS cell viability counter screen (AID 1963580). Note: nearly all actives have a fitted effect of over 45% in size. The essentials:
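Cytotoxicity counter screen: intracellular ATP read by CellTiter-Glo luminescence in the p53 reporter wells. HCT-116 p53RE-bla cells were treated for 16 h at 37 C alongside rat liver microsomes and NADPH, each 0.5 mg/mL final.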

A short description of experiment [9]: p53 small molecule agonists, cell-based qHTS assay: qHTS cell viability counter screen (AID 1963581). Note: nearly all actives have a fitted effect of over 45% in size. Note: potency is the fitted concentration of half-maximal effect. The essentials:
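ATP content measured by luminescence in HCT-116 p53RE-bla cells treated 16 h at 37 C, same wells as the reporter screen.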

Experiment [10] deals with 5-hydroxytryptamine receptor 2A (Homo sapiens) (UniProt P28223). In words: 5-hydroxytryptamine receptor 2A (HTR2A) small molecule agonists, cell-based qHTS assay (AID 1963587). Note: nearly all actives have a fitted effect of over 30% in size. The essentials: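 Kinetic calcium-flux fluorescence (2 min, 1 sec intervals) after compound addition in agonist mode. HTR2A-CHO cells were cultured 18 h, then dye-loaded 1 h at 37 C.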
Sequence of 5-hydroxytryptamine receptor 2A (Homo sapiens) (P28223 whole entry, looked up): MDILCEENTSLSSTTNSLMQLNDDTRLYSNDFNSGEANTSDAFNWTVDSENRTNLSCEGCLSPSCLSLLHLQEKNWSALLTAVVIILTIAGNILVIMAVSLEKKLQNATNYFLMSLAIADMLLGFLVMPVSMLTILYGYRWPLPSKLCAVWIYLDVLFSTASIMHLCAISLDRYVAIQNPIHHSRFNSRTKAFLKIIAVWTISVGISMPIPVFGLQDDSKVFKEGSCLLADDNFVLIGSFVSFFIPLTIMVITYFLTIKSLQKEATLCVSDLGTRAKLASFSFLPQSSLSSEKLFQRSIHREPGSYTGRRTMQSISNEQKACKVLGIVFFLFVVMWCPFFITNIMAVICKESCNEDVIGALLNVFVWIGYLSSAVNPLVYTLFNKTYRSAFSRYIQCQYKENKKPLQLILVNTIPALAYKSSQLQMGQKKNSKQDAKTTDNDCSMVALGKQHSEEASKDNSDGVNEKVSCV
For experiment [11], the target named is Muscarinic acetylcholine receptor M1 (Homo sapiens) (UniProt P11229). Description: Cholinergic receptor muscarinic 1 (CHRM1) small molecule antagonists, cell-based qHTS assay (AID 1963588). Note: nearly all actives have a fitted effect of over 40% in size. The method, boiled down:
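Compounds were tested at 15 concentrations in three independent runs. Dye-loaded CHRM1-CHO cells were exposed 5 min at room temperature before stimulation by acetylcholine added at 50nM. Intracellular calcium was read kinetically on FDSS for 3 min.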

The target is the same in experiment [12]. In words: Cholinergic receptor muscarinic 1 (CHRM1) small molecule agonists, cell-based qHTS assay (AID 1963589). Note: nearly all actives have a fitted effect of over 35% in size. The essentials:
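Homogeneous fluorescence calcium flux, agonist mode. Human M1-expressing CHO cells; compound dosed at 15 concentrations, three independent runs; signal sampled every 1 sec.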

Experiment [13] concerns the target Beta-2 adrenergic receptor (Homo sapiens) (UniProt P07550). In words: Adrenergic beta2 receptor (ADRB2) small molecule antagonists, cell-based qHTS assay (AID 1963592). Note: series mostly up to about 92 µM; nearly all actives have a fitted effect of over 50% in size. The method, boiled down:
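Assay format: CHO-ADRB2 cells, 18-20hr seeding at 37C/5% CO2, then compound plus 1nM isoproterenol agonist mix for 0.5hr RT. Homogeneous time-resolved fluorescence cAMP detection after 1hr, expressed as 665/615 nm ratio.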

Experiment [14] concerns the target D(2) dopamine receptor (Homo sapiens) (UniProt P14416). Description: Dopamine D2 receptor (DRD2) small molecule agonists, cell-based qHTS assay (AID 1963594). Note: nearly all actives have a fitted effect of over 35% in size. The method, boiled down:
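cAMP accumulation in DRD2-HEK293 cells measured by HTRF after 1 h detection; compounds added 10 min before NKH477 (200nM […]) forskolin-analogue stimulation, 30 min at room temperature, with Ro20-1724 present at 0.1 mM final.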

For experiment [15] the target is unchanged. In words: Dopamine D2 receptor (DRD2) small molecule antagonists, cell-based qHTS assay (AID 1963595; active = well fitted inhibition curve with a large enough effect in the signal ratio in the repeat runs, with a control signal flat; the % refers to the signal ratio). The method, boiled down: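 Cells were plated and grown for 24 h at 37 °C. Ro20-1724 (0.1 mM final) went in first, then compound for 10 min. NKH477 (200 nM) with quinpirole (12 nM) followed for 30 min at RT, then HTRF detection reagents for 1 h.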
Experiment [16] can be described thus: p53 small molecule agonists, cell-based qHTS assay (AID 1963582; active = well fitted activation curve with a large enough effect in the signal ratio in the repeat runs, not every such curve was filed as active; the % refers to the signal ratio). The method, boiled down: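 16 h compound exposure (37 C) of p53 response element–bla cells, preceded by 5 h recovery at 37 C/5% CO2; read-out via LiveBLAzer B/G FRET substrate, 2 h RT, fluorescence intensity.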
Experiment [17] in a line: cAMP Responsive Elements (CRE) small molecule agonists, cell-based qHTS assay (AID 1963590). The essentials: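 HEK 293T cells stably bearing CRE-bla were plated at 2,000 cells per well and rested 18 h. Compounds, positive controls or DMSO were added for 3 h at 37 C. LiveBLAzer B/G substrate was then loaded for 2 h at room temperature.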
Experiment [18] in a line: cAMP Responsive Elements (CRE) small molecule antagonists, cell-based qHTS assay (AID 1963591; active = well fitted inhibition curve with a large enough effect in the signal ratio in the repeat runs, not every such curve was filed as active; the % refers to the signal ratio). The method, boiled down: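 First, CRE-bla HEK293T cells settled 18 h at 37 C. Next, compound and 0.25 uM final NKH477 were applied for 3 h. Last, LiveBLAzer B/G substrate was loaded for 2 h at room temperature.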
The target of experiment [19] is 5-hydroxytryptamine receptor 2A (Homo sapiens) (UniProt P28223). Description: 5-hydroxytryptamine receptor 2A (HTR2A) small molecule antagonists, cell-based qHTS assay (AID 1963586). Note: nearly all actives have a fitted effect of over 45% in size. The essentials: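 CHO cells stably expressing human HTR2A were plated for 18 h at 37 C, then loaded with calcium dye for 1 h. Compounds were preincubated 5 min at room temperature before DOI (4 nM solution) was added. Kinetic fluorescence was read for 3 min.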

Results on 7 compounds are retold here after PubChem BioAssay (Tox21).

Records with an inconclusive call do not appear. Active and inactive are the calls of the source. Unless noted, calls come from the whole dose curve.

Sequence of Muscarinic acetylcholine receptor M1 (Homo sapiens) (P11229 whole entry, looked up): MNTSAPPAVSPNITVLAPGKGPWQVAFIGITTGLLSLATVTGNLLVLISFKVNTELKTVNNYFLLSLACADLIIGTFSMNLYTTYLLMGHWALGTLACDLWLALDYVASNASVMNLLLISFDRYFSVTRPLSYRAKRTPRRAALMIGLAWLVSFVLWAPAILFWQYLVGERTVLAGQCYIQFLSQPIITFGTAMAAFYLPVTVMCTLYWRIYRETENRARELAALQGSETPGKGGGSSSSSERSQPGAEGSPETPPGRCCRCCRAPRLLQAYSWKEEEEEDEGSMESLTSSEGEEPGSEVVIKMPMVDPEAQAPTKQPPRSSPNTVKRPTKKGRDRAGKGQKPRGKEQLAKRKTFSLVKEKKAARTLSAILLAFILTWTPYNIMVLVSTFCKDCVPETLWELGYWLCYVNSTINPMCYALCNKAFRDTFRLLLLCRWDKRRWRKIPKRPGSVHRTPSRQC
Sequence of Gonadotropin-releasing hormone receptor (Homo sapiens) (P30968 whole entry, looked up): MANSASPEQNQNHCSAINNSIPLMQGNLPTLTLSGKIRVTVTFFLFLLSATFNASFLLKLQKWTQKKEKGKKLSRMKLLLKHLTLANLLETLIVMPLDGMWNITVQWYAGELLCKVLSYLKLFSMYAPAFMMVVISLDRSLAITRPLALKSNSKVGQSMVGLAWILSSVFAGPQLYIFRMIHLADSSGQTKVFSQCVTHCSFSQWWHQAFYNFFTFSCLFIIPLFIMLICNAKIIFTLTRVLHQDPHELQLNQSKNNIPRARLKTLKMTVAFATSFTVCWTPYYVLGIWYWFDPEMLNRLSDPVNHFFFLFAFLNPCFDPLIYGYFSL
Sequence of Beta-2 adrenergic receptor (Homo sapiens) (P07550 whole entry, looked up): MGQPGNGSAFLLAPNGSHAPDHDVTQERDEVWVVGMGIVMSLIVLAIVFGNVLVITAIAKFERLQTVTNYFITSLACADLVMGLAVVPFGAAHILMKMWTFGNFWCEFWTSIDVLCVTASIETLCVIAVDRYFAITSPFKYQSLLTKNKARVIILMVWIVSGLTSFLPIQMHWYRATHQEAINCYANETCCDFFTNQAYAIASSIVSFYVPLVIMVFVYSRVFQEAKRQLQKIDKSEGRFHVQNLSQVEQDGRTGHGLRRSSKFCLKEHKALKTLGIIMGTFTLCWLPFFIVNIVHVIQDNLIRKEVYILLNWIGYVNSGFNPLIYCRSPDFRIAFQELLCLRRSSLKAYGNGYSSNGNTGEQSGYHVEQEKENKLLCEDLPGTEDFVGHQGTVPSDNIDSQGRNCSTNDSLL
Sequence of D(2) dopamine receptor (Homo sapiens) (P14416 whole entry, looked up): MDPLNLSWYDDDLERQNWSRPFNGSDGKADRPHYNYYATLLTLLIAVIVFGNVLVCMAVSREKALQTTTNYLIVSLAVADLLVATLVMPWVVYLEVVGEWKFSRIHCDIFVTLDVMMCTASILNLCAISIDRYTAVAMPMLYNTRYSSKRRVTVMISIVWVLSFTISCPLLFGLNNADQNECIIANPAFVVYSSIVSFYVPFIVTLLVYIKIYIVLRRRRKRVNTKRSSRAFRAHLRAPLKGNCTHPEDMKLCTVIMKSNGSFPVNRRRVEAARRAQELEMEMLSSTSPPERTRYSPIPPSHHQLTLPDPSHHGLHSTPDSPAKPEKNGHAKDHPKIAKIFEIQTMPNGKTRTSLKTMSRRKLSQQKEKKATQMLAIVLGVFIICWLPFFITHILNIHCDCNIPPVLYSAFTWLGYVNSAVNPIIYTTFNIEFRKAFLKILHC

As to `CCC/C(=N\OCC)C1=C(O)CC(CC(C)SCC)CC1=O` (centres undefined), the Potency result in [1], in experiment [2], in experiment [3], in experiment [4], in [5] and in experiment [6] was “inactive” in each case. For the same compound, the Potency result in experiment [7], in [8], in experiment [9], in [10], in [11] and in experiment [12] was “inactive” in each case. Further, the Potency result in [13], in experiment [14] and in [15] was “inactive” in each case.

As to `CC(=O)OC(c1ccccc1)C(Cl)(Cl)Cl` (centres undefined), the Potency entry in [1], in experiment [2], in [3], in experiment [4], in [5] and in experiment [6] was “inactive” in each case. The Potency entry in experiment [7], in experiment [9], in experiment [16], in experiment [10], in [11] and in [17] was “inactive” each time. For the same compound, the Potency entry in [18], in experiment [13], in [14] and in experiment [15] was “inactive” each time.

For the compound `CCOP(=S)(OCC)Oc1ncn(-c2ccccc2)n1`, the Potency entry in [1], in experiment [2], in experiment [3], in [4], in [7] and in [8] was “inactive” throughout. The Potency entry in experiment [9], in [16], in experiment [19], in [11], in experiment [12] and in [13] was “inactive” in each case. For the same compound, the Potency result in experiment [14] and in experiment [15] was “inactive” each time. In experiment [5], the Potency is 2.89 µM (active).

In the case of `O=C(NC(=O)c1c(F)cccc1F)Nc1cc(Cl)c(OC(F)(F)C(F)F)c(Cl)c1`, the Potency entry in experiment [1], in [2], in experiment [3], in experiment [4], in experiment [5] and in [6] was “inactive” throughout. In addition, the Potency entry in experiment [7], in experiment [8], in experiment [16], in experiment [19], in experiment [10] and in [11] was “inactive” throughout. For the same compound, the Potency result in experiment [12], in [17], in experiment [18], in experiment [13], in experiment [14] and in experiment [15] was “inactive” each time.

With `CCOC(=O)CC(=O)CCl`, the Potency result in [1], in [2], in [3], in experiment [4], in [5] and in experiment [6] was “inactive” in each case. Further, the Potency result in experiment [7], in experiment [8], in experiment [9], in [19], in experiment [11] and in [12] was “inactive” throughout. The Potency result in experiment [17], in experiment [18], in [13], in experiment [14] and in experiment [15] was “inactive” each time.

As to `CC1CCC(C(C)C)C(OC(=O)c2ccccc2N)C1` (centres undefined), the Potency in experiment [1] is 30.2 µM (active); in experiment [6] it was 35.8 µM (active); in [7] it was 35.8 µM (active); in [9], 31.9 µM (active). The Potency entry in experiment [2], in experiment [3], in experiment [4], in experiment [5], in experiment [8] and in experiment [10] was “inactive” each time. In addition, the Potency result in experiment [12], in [17] and in [14] was “inactive” in each case.

In the case of `CC1(C(=O)Nc2ccc(O)c(Cl)c2Cl)CCCCC1`, the Potency entry in experiment [1], in [2], in experiment [3], in [4], in experiment [5] and in [6] was “inactive” throughout. Moreover, the Potency result in experiment [7], in experiment [8], in [16], in experiment [19], in [11] and in [12] was “inactive” each time. The Potency result in [13], in experiment [14] and in experiment [15] was “inactive” in each case.
